In the supplement of paper PMC3334620:
Whole data set: some 33,000 sequences, median “E-score (-0.5 to 0.5)” near -0.016, cut for the highest 2% near 0.3. The entries come from a sample that favours the highest values as a whole.

target: T1, Yer184c (UniProt P39961); experiment: PBM E-score (8-mer binding enrichment) (E-score (-0.5 to 0.5)); higher = stronger / more preferred TF binding; conditions: protein concentration: 100 nM; construct: GST-full length
T1 sequence: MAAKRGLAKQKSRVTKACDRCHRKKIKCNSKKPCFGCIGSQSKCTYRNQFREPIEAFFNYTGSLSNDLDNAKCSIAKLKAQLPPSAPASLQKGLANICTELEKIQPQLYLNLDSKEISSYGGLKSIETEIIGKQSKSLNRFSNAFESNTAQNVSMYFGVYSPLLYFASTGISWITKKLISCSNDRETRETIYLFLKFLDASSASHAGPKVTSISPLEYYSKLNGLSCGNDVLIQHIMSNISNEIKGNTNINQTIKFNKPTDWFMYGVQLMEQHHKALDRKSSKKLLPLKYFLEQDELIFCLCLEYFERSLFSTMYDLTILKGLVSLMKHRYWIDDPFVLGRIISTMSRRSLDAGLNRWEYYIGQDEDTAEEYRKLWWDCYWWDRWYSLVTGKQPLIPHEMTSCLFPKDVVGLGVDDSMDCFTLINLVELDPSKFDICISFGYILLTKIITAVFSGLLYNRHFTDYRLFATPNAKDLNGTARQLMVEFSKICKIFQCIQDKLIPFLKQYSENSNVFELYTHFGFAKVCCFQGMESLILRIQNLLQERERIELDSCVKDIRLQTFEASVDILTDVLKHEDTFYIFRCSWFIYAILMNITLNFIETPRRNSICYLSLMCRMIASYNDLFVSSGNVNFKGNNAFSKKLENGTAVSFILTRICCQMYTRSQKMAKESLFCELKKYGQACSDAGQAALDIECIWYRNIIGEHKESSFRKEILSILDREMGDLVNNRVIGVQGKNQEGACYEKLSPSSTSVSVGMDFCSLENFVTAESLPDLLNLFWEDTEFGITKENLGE
Summary of the method: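 Universal all-10-mer Agilent arrays, double-stranded by primer extension on fresh or once-stripped slides, were probed with about 100-200 nM GST-tagged yeast transcription factors made by PURExpress. Fluorescent anti-GST detected bound protein, and masliner normalised the scans. E-scores from the Universal PBM Analysis Suite were given to each ungapped eight-base word pooled with its reverse complement.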

| Sequence | PBM E-score |
| --- | --- |
| GTCTCATA | -0.0146 |
| AGGGAACC | -0.101 |
| GCCCGAGA | 0.24 |
| GTCTCGGA | 0.227 |
| TCGGACAA | 0.378 |
| CCAAGGTC | -0.16 |
| CAGCGTAC | -0.147 |
| AAACCCGG | 0.337 |
| ATTTCCTG | 0.186 |
| ACGGCCCG | 0.146 |
| GAGCACCC | -0.141 |
| CCGGCCGA | 0.431 |
| AATTCCCT | -0.0636 |
| GTCGGAGA | 0.158 |
| AAACCCGC | 0.135 |
| ACACTCTC | 0.0613 |
| CATGGTAC | -0.223 |
| CGTAGAGA | -0.0444 |
| AAGGTTGG | -0.24 |
| CAAATCGC | -0.0704 |
| TACTCCGA | 0.262 |
| TAGGTGAA | 0.0169 |
| ATATTTCC | 0.177 |
| ATTTCTTC | 0.315 |
| GCGGATGA | 0.125 |

| Sequence | PBM E-score |
| --- | --- |
| AAATGATA | 0.162 |
| ACTTCGGG | 0.0741 |
| CTACGGAG | 0.0895 |
| CCTCTTCA | -0.18 |
| AATTGTCG | 0.035 |
| CCGGCGCC | 0.354 |
| AATTCCCA | -0.123 |
| CGGCTCAC | 0.183 |
| ACGGAACG | 0.212 |
| CAGGAACG | -0.0846 |
| ACCCGCGT | -0.0424 |
| CAGCCGGG | 0.127 |
| AGGCGGTA | -0.135 |
| GCCCGAAA | 0.171 |
| TAACAATA | 0.158 |
| CGGCTCAA | 0.314 |
| CCACGGAC | -0.00729 |
| GGTATCAA | -0.0802 |
| CCACAGTA | -0.1 |
| AACCGAAA | 0.345 |
| AAACGAGG | -0.124 |
| CCGCGGCA | 0.409 |
| ATACCGAC | 0.0349 |
| CGAACCGA | 0.328 |
| ACCTTGCA | -0.197 |

| Sequence | PBM E-score |
| --- | --- |
| AATGCCTG | -0.123 |
| GCCGAACC | 0.323 |
| CTCTAGTC | -0.244 |
| CACCGGCC | 0.177 |
| ATTAAAAG | 0.172 |
| CGGAAACA | 0.314 |
| ATTGTTTC | 0.324 |
| AATAACCA | 0.0129 |
| ACGGATGC | 0.203 |
| CTGTGCTA | -0.119 |
| AATCGGGA | 0.0709 |
| AACGGTTA | 0.0289 |
| CCTGGAGA | -0.035 |
| CGGAACAG | 0.338 |
| GTGCCGTA | 0.16 |
| ATTTTCGC | 0.111 |
| ACGGTAAG | -0.00751 |
| AAATTCCC | -0.0964 |
| ACTCGGAT | 0.268 |
| TCCACGGA | 0.304 |
| CATGGAGC | -0.175 |
| CACTTCTG | -0.207 |
| ATTATGGC | 0.0693 |
| CCGGAGTA | 0.381 |
| AGTGCCTG | -0.132 |

| Sequence | PBM E-score |
| --- | --- |
| AGCTTTTC | 0.0452 |
| GGCCGGAA | 0.338 |
| CCGAAAGG | 0.166 |
| CCATCCGG | 0.143 |
| CAGGATGC | -0.0823 |
| TGGGAAAA | -0.0424 |
| CTGGCTAC | -0.13 |
| CCTTAAGG | -0.0623 |
| GCTATGGA | -0.192 |
| GGACTGCC | -0.102 |
| AGCCGAGA | 0.326 |
| AGAGCCGC | 0.0235 |
| AGAAATTA | 0.354 |
| GTTGTACA | 0.277 |
| ACAACGGG | 0.00646 |
| ACTCTCGG | 0.344 |
| GTCATTCA | 0.0449 |
| AATATTAT | 0.293 |
| CGGTTCGC | 0.0153 |
| AGCTCCGC | 0.127 |
| GTTGGACA | -0.0236 |
| AGCCAAGG | -0.16 |
| CCTATCGA | -0.107 |
| ACCGTGAG | -0.158 |
| CCTTCGCA | -0.0813 |

| Sequence | PBM E-score |
| --- | --- |
| CCCCAAAG | -0.253 |
| GCTACCGA | 0.0575 |
| ACGGATAT | 0.339 |
| CGTTACCC | -0.104 |
| GTCTCAAC | -0.0423 |
| ACGGAAAT | 0.39 |
| CCTTGCCA | -0.0398 |
| AAGCAGTA | -0.209 |
| ATATTTCA | 0.201 |
| GATTCCCA | -0.0287 |
| GGAAATAA | 0.319 |
| CGGATATC | 0.285 |
| ACCGCGGT | 0.195 |
| AGGGTGAA | -0.136 |
| GAGTCAGC | -0.101 |
| AATATATA | 0.267 |
| GATTCGGA | 0.329 |
| AAATTATA | 0.205 |
| ACCAAAGT | -0.0125 |
| AATTTTAT | 0.379 |
| AATACCGG | 0.336 |
| CCGTTCCG | 0.304 |
| CGGACCAC | 0.244 |
| ATTTCGGA | 0.348 |
| AGCCGGCA | 0.404 |

| Sequence | PBM E-score |
| --- | --- |
| GGCGGGAA | 0.0413 |
| CCCGAACA | 0.0635 |
| ATTTATTA | 0.216 |
| ATTGAATA | 0.24 |
| TAACGGAA | 0.298 |
| CCGGTAAG | 0.369 |
| CACCAGGC | -0.103 |
| CTAGGCAC | -0.14 |
| CGATATTC | 0.155 |
| AGCTACCT | -0.0785 |
| GGGACGAA | 0.0852 |
| TGCCGGAA | 0.421 |
| GGCCGGTA | 0.248 |
| CAACTGAC | -0.106 |
| CTTGGATC | -0.0713 |
| GAACATTC | 0.102 |
| CCGCGGAA | 0.416 |
| AAATGAGC | 0.038 |
| ACTCTCGC | -0.169 |
| AAGCCGTC | 0.187 |
| GAGTTGAC | -0.0176 |
| ATCTCACA | -0.0208 |
| ACCCGGAT | 0.185 |
| GGGCAAGA | 0.106 |
| AAATGCTC | -0.0216 |

| Sequence | PBM E-score |
| --- | --- |
| GCTACTTA | -0.201 |
| CTTGCCGA | 0.22 |
| ATTTATTC | 0.329 |
| AAATCGGG | 0.0884 |
| ACTCGGAC | 0.208 |
| CCATCTAC | -0.15 |
| CATTCGAG | -0.0644 |
| CACCGGAC | 0.268 |
| TATTCCAA | 0.115 |
| TAGACCGA | 0.105 |
| AGCTCCGG | 0.313 |
| CGGCACCG | 0.346 |
| ACGGCATC | 0.0862 |
| GCGGCACC | 0.23 |
| TAGATGGA | -0.162 |
| TCGAGACA | -0.0512 |
| GCGCGGCC | 0.177 |
| CTTCCGGA | 0.402 |
| CCGGCACG | 0.288 |
| GAAAGAGC | -0.0552 |
| AGCGTTGG | -0.251 |
| CACGGATG | 0.108 |
